Screens deposited in PubChem BioAssay by National Center for Advancing Translational Sciences (NCATS).
Rows were chosen to be rich in hits. Some 0.78% of all compounds tested hit in one or more screens of this group.
Tb PGK inh = qHTS Assay to Find Inhibitors of Phosphoglycerate Kinase; 0.043% of 380,000 active; Potency, µM (highest dose often 57.5 µM), usual class: inhibitors; PGK/GAPDH coupled, Kinase-Glo luminescence, 60 min; Phosphoglycerate kinase, glycosomal (Trypanosoma brucei brucei), P07378; further: nearly all actives have a fitted effect of over 60% in size
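Luminescent ATP detection (Kinase-Glo Plus) follows a 60-minute room-temperature incubation, with wells lacking PGK as controls. Buffer: 100 mM TEA (pH 7.6), 5 mM MgCl2, 0.01% Tween-20. Coupling enzyme GAPDH (100 nM final) supplies unstable 1,3-BPG in-well.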
CCT modulator = High-Throughput Screening for Modulators of Cytosolic Chaperonin Activity | purified chaperonin ATPase assay, HTRF ADP detection, 30 min | activity change, % (concentration not given with the values), hits read low | 0.3% of 360,000 active; in the data active means activity change below about -30%
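TRiC at 40 or 20 nM final (batch-dependent) in 30 mM Tris pH 7.4, 100 mM KCl, 5 mM MgCl2, 1 mM DTT, with compound at single 76 uM and 10 uM ATP, 30 min at 37 deg C. ADP detected by HTRF Transcreener, 665/615 ratio.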
PI4K2A block = qHTS for small molecular inhibitors of PI4K2A | purified PI4K2A, ADP-Glo luminescence, 1 h; stronger effect = lower value | activity change, negative = inhibition, % at 76.9 µM | 0.13% of 420,000 active; in the data active means activity change below about -50%; inconclusive means mostly about -30% to -49%
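PI4K2A activity was measured by ADP-Glo luminescence: enzyme (4 ug/mL stock) and phosphatidylinositol (1.2 mM stock) in Tris pH 7.5/MgCl2/EGTA/Triton X-100 buffer were reacted with ATP (300 microM stock) for one hour at ambient temperature.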
PINK1 expr mod = A Quantitative High throughput Screen to Identify Chemical Modulators of PINK1 Expression. PINK1 immunofluorescence, high-content cytometry, 24 h. Potency, µM (titrated, usually from 76.6 µM), most hits filed as activators. 0.2% of 410,000 active. AID 624263, 2012; active means well fitted activation curve with a large enough effect; inconclusive means small, poorly fitted or top-dose-only effect; cell line not stated here; further: nearly all actives have a fitted effect of over 65% in size
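PINK1 protein level read as immunofluorescence by microplate cytometer in a fixed, stained stable cell line after 24 h exposure to five compound concentrations, with CCCP as control.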
GLS inhibitor = qHTS for Inhibitors of Glutaminase (GLS). 0.21% of 410,000 active. Potency, µM (highest dose often 45.5 µM), hits mostly inhibitors. GLS enzymatic activity, qHTS titration
Target sequence (O94925 whole entry, looked up): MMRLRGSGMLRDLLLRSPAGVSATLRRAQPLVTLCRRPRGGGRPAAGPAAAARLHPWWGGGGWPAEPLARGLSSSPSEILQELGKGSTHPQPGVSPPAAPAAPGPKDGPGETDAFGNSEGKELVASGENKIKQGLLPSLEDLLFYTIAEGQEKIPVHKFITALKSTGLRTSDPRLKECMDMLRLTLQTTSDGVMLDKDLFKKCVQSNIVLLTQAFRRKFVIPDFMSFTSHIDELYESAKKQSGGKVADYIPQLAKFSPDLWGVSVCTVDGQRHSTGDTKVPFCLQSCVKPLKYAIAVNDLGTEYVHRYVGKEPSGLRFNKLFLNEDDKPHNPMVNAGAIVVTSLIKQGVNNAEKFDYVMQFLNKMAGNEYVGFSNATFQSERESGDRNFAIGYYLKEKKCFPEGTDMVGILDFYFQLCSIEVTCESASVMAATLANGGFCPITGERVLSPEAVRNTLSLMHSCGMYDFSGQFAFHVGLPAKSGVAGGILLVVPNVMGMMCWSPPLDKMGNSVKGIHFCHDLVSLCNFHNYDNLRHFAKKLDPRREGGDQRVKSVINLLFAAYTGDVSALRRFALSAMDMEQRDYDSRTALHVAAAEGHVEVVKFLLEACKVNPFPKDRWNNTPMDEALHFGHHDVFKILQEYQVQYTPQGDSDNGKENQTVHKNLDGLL
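Two-point fluorescence kinetic (t0, 30 min RT) for hKGA; glutamate detected via glutamate oxidase–HRP–Amplex Red. Substrate: 1 mM L-glutamine solution; buffer 45 mM KH2PO4, pH 8.2.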
Hits are given with their value; - = inactive; ? = inconclusive; . = not tested or not shown. Unless noted, the call rests on the fitted dose curve; in most records, active means well fitted curve in the direction sought with a large enough effect; inconclusive means small, poorly fitted or top-dose-only effect, or another doubt; inactive means no such curve, though single readings can be large; an effect the other way counts as inactive or inconclusive.

SMILES	Tb PGK inh	CCT modulator	PI4K2A block	PINK1 expr mod	GLS inhibitor
C=CCNC(=S)Nc1cccc2[nH]ncc12	-	-32	-	-	-
COCc1c(C(=O)NC2CCCC2)cnn1-c1nccc(-c2cccs2)n1	.	.	.	-	.
O=C(O)c1ccc(N/N=C/c2ccc3c(c2)OCO3)cc1	?	-	-67	-	-
OCCCc1nc2n(n1)C(c1ccccc1)C=C(c1ccc(F)cc1)N2 (centres undefined)	-	-	-66	-	-
Nc1c(N2CCOCC2)cc(Cl)c2nonc12	-	-	-62	-	-
O=C1CCN(Cc2cccn2-c2ccccn2)CCN1Cc1ccccc1C(F)(F)F	.	.	.	-	.
c1cn2cc(-c3ccc4c(c3)OCO4)nc2s1	-	-62.9	-	.	.
O[C@@H](COc1cccc2ncccc12)CN1CCN(C2c3ccccc3[C@@H]3[C@H](c4ccccc42)C3(F)F)CC1 (some centres undefined)	.	.	-	.	.
O=C1c2cccnc2C(O)N1Cc1ccccc1 (centres undefined)	-	-	-	-	-
Cn1c(SCc2cccc([N+](=O)[O-])c2)nc2ccccc2c1=O	-	-39	-	-	-
NC1=NC(=O)/C(=C/c2ccccc2OS(=O)(=O)c2ccccc2)S1	-	-	-	?	-
CCn1c(-c2ccccc2F)nc2cc(NC(C)=O)cc(C(=O)NCc3ncc(C)[nH]3)c21	.	.	.	-	.
O=C(Nc1cccc(-c2nc3ncccc3o2)c1)c1sc2cc(Cl)ccc2c1Cl	-	-	-	10µM	-
COc1ccccc1N1CCN(Cc2nc(N)nc(Nc3ccc(C)c(Cl)c3)n2)CC1	-	-34	-	-	-
O=C(C1CCC(CNc2nc(=S)[nH]c3ccccc23)CC1)N1CCN(c2ccc(F)cc2)CC1 (centres undefined)	-	-36	-	-	-
CO[C@@H]1[C@@H](O[C@@H]2O[C@H](C)[C@@H](O[C@H]3C[C@@](C)(O)[C@@H](O)[C@H](C)O3)[C@H](N(C)C)[C@H]2O)[C@@H](CC=O)C[C@@H](C)[C@@H](O[C@@H]2CC[C@H](N(C)C)[C@@H](C)O2)/C=C/C=C/C[C@@H](C)OC(=O)C[C@H]1OC(C)=O	.	.	-	.	.
Cc1ccc(C(=O)N/N=c2\oc3ccccc3cc2C(N)=O)cc1	-	-30	-	-	-
Cc1cccnc1-c1cccc2c1OC(CNC(=O)C(=O)c1ccccc1)C2 (centres undefined)	.	.	.	-	.
Cc1nn(-c2ccc3ccccc3c2)c(=O)c2ccccc12	-	-	-	-	-
Cc1ccsc1C(=O)N/N=C/c1ccc2c(c1)OCO2	?	-	-54	-	-
N#C/C(=N\Nc1cccc([N+](=O)[O-])c1)C(=O)c1ccc(Br)cc1	-	-	-	4.47µM	-
COCCCNC(=O)/C(C#N)=C/c1ccc(OCC(=O)O)c(OC)c1	?	-	-	-	10µM
COc1cc(OC)c(/C=C/c2cc(/C=C/c3c(OC)cc(OC)cc3OC)[n+](C)c3ccccc23)c(OC)c1	.	.	.	39.8µM	.
COC(=O)c1cc(CNC(=O)c2ccc3ncccc3c2)cc(NC(=O)c2ccccc2Cl)c1	.	.	.	-	.
CCOC(=O)/C=c1\s/c(=C\c2ccc3cc(OC)ccc3c2)c(=O)n1CC(=O)NCc1ccc2c(c1)OCO2	-	-	-	20µM	-
SMILES	Tb PGK inh	CCT modulator	PI4K2A block	PINK1 expr mod	GLS inhibitor
COc1cc(C)c(CN2C[C@H](Sc3nc4ccccc4[nH]3)C[C@H]2C(=O)N(C)C)cc1C	.	.	.	-	.
O=C(O)/C=C1\NC(=O)c2ccccc21	-	-	-	-	-
CCOC(=O)c1c(NC(=O)CC2Nc3ccccc3NC2=O)sc(C)c1C (centres undefined)	-	-	-	13µM	13µM
CCN[C@@H]1C[C@H](N)[C@@H](OC2OC(CN)=CCC2N)[C@H](O)[C@H]1O[C@H]1OC[C@](C)(O)[C@H](NC)[C@H]1O (some centres undefined)	.	.	-	.	.
CNc1n[nH]c(=S)s1	-	-	-	-	14.1µM
COc1ccc(C2=CC3=C(Br)C(=O)C(C)(O)C(=O)C3=CO2)cc1 (centres undefined)	20µM	-	?	-	-
CC(=O)N[C@@H](CO)C(=O)N[C@@H](CC(=O)O)C(=O)N[C@@H](CCCCN)C(=O)N1CCC[C@H]1C(=O)O	.	.	-	.	.
CCn1ncc(C2=NOC(C(=O)NCc3ccccc3)C2)c1C (centres undefined)	-	-	-	12.6µM	-
Cc1ccc(C(=O)NNc2ncnc3c2cnn3C)cc1	-	-	-	-	5µM
CC1CCCCN1CCNC(=O)C1CCN(S(=O)(=O)c2cccc3nsnc23)CC1 (centres undefined)	-	-34	-	-	-
CCN1CCc2c(sc(N)c2C#N)C1	-	-	-	-	-
CC1(C)C2CCC1(C)C(OC(=O)CSc1nc(N)cc(=O)[nH]1)C2 (centres undefined)	-	-70	-	-	-
Cc1ccc(NC(=O)CNc2cccc(C)c2C)c(C)c1	-	-	-	-	-
CCNC(=O)[C@H]1CCCN1C(=O)[C@H](CCCN=C(N)N)NC(=O)[C@H](CC(C)C)NC(=O)[C@H](CC(C)C)NC(=O)[C@@H](Cc1ccc(O)cc1)NC(=O)[C@H](CO)NC(=O)[C@@H](Cc1c[nH]c2ccccc12)NC(=O)[C@H](Cc1cnc[nH]1)NC(=O)[C@@H]1CCC(=O)N1	.	.	.	.	-
COc1ccc(Nc2ccccc2NC(=O)c2ccccc2Br)cc1	-	-	-	-	10µM
COc1ccc2[nH]c3c(=O)n(Cc4ccc(C(=O)N5CCCC5)cc4)c(=S)[nH]c3c2c1	-	-	-	-	10µM
COc1ccc(/C=N/Nc2snc(SC)c2C#N)cc1OC	-	-	-54	-	-
COc1ccccc1-c1ccnc(-n2ncc(C(=O)N(C)C(C)c3nc(C)cs3)c2C2CC2)n1 (centres undefined)	.	.	.	-	.
Fc1ccc(F)c(C2=NNC(=Nc3ccccc3F)SC2)c1	-	-	-	35µM	-
CO[C@@H]1[C@@H](OC)[C@H](C)[C@@](O)(CC(=O)O)O[C@H]1[C@H](C)[C@H]1O[C@@]2(CC[C@@](C)([C@H]3CC[C@@](C)([C@@H]4O[C@@H]([C@H]5O[C@](C)(O)[C@H](C)C[C@@H]5C)C[C@@H]4OC4C[C@H](OC)[C@@H](OC)[C@H](C)O4)O3)O2)C[C@H](O)[C@H]1C (some centres undefined)	.	.	-	.	.
COC(=O)CCC(=O)OC1(C)C(=O)C2=CN(Cc3ccc(OC)cc3)C(c3ccc(OC)cc3)=CC2=C(Br)C1=O (centres undefined)	-	-	-	-	-
CC1=NN(c2ccc(Br)cc2)C(=O)/C1=C/c1ccc(-c2ccccc2C(=O)O)o1	-	-	-50	-	-
NC(=O)c1ccc(N2CCN(c3ccc(O)cc3)CC2)c([N+](=O)[O-])c1	-	-	-	-	13µM
COCCNc1nc(-c2cc(C)c(C)cc2C)cs1	-	-	-	-	13µM
Nc1ccc2nc(-c3ccccc3)sc2c1	?	-	-55	-	-
SMILES	Tb PGK inh	CCT modulator	PI4K2A block	PINK1 expr mod	GLS inhibitor
CN(CCO)C(=O)c1cn(C2CCN(Cc3cccc(C(F)(F)F)c3)CC2)nn1	.	.	.	-	.
CCC[C@]1(CCc2ccccc2)CC(O)=C([C@H](CC)c2cccc(NS(=O)(=O)c3ccc(C(F)(F)F)cn3)c2)C(=O)O1	.	.	.	.	-
Cc1cc(OCCn2ccnc2)cc(C(C)C)c1	-	-	-	-	-
COc1ccc(C(=O)c2cc3ccc(O)cc3oc2=O)cc1	.	-	-53	-	-
Cc1ccc(NC(=S)Nc2ccc(C(C)C)cc2)cc1S(=O)(=O)N1CCCCCC1	-	-	-	11.2µM	-
COc1ccccc1CN1CCC(n2cc(C(=O)N3CCCCC3)nn2)CC1	.	.	.	-	.
